# Laboratory results taken from PubChem BioAssay (EPA / NIEHS).
# Records with an inconclusive call do not appear. Activity calls are given as the source filed them. The calls were made as follows: active = hit-call score of the fitted dose curve at least 0.9, where 1 is the maximum; inconclusive = response in the unintended direction; inactive = score below 0.9.
# Target: human RAR-related Orphan Receptor beta (RORb), RORB (gene 6096) (UniProt Q92753)
# Assay: ATG_RORb_TRANS: Attagene TRANS-FACTORIAL HepG2 Assay for human RAR-related Orphan Receptor beta (RORb) (AID 2283010)
# Method: ATG_TRANS is a cell-based, multiplexed-readout assay that uses HepG2, a human liver cell line, with measurements taken at 24 hours after chemical dosing in a 24-well plate.ATG_RORb_TRANS is one of 30 assay component(s) measured or calculated from the ATG_TRANS assay. It is designed to make measurements of mRNA induction, a form of inducible reporter, as detected with fluorescence intensity signals by Reverse transcription polymerase chain reaction (RT-PCR) and Capillary electrophoresis technology.Data from the assay component ATG_RORb_TRANS was analyzed into 1 assay endpoint. This assay endpoint, ATG_RORb_TRANS, was analyzed in the positive analysis fitting direction relative to DMSO as the negative control and baseline of activity. Using a type of inducible reporter, measures of mRNA for gain-of-signal activity can be used to understand the reporter gene at the transcription factor-level as they relate to the gene RORB. Furthermore, this assay endpoint can be referred to as a primary readout, because this assay has produced multiple assay endpoints where this one serves a reporter gene function. To generalize the intended target to other relatable targets, this assay endpoint is annotated to the nuclear receptor intended target family, where the subfamily is orphan.
# Human liver HepG2 cells are transiently transfected with multiple reporter transcription units (MRTUs) in 6-well plates using FuGene 6 reagent (Roche; 3 ml FuGene/1 mg DNA). The MRTU constructs are regulated by a cis-regulating element (promoter). […] A major difference between the CIS and TRANS system is that in CIS activities of endogenous TFs are measured, whereas the TRANS assay evaluates changes in activities of exogenous, chimeric NR-Gal4 proteins. […] At the end of 24 hour incubation, total RNA was isolated using TriZol reagent (Invitrogen). The isolated RNA is then reverse-transcribed using oligo(dT) primer and Mo-MLV reverse transcriptase (Invitrogen) with DNAse I (Ambion) treatment for 30 min. The one-tenth of the produced cDNA was amplified by PCR using Taq DNA polymerase (Invitrogen) and two reporter sequence-specific primers. The PCR products were fluorescently labeled by primer extension with 6-arboxyfluorescein (6-FAM) 5'-labeled reporter sequence-specific primer (2 min at 95 C, 20 s at 68 C and 10 min at 72 C) and these products were digested with 5U of HpaI (New England Biolabs) for 2h at 37 C. The fragments were purified using Qiaquick PCR columns (Qiagen), analyzed on an ABI 3130xL genetic analyzer (Applied Biosystems) with peak positions identified by using a set of X-rhodamine (ROX)-labeled MapMarker1000 molecular weight standards (BioVentures). The raw capillary electrophoresis data was processed using Attagraph software (Attagene).
# human RAR-related Orphan Receptor beta (RORb), RORB (gene 6096), sequence (Q92753 whole entry, looked up): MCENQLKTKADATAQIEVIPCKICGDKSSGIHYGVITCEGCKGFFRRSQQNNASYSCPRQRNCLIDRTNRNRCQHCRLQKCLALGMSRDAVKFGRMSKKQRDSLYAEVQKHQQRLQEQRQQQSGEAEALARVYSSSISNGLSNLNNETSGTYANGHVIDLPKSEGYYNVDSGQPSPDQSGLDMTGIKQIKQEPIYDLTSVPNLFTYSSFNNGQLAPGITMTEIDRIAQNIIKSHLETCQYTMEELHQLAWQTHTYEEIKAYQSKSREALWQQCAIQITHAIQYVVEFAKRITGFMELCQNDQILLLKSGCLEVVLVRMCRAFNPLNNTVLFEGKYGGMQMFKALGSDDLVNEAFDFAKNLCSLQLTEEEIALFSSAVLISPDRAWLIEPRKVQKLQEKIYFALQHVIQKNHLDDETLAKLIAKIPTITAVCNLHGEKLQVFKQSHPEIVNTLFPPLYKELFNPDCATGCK
row,Compound,outcome
1,O=C(O)C(F)(F)C(F)(F)OC(F)(F)F,inactive
2,CC(=O)Nc1ccc(N=Nc2cc(C)ccc2O)cc1,inactive
3,Nc1cc(Cl)c(N)c(Cl)c1,inactive
4,CCc1c(Br)c(Br)c(Br)c(Br)c1Br,inactive
5,CCCCCCOC(=O)c1ccccc1O,inactive
6,C(=C(c1ccccc1)c1ccccc1)c1ccccc1,inactive
7,CNC(=S)NC,inactive
8,CCCCCC=O,inactive
9,CC(C)OC(=O)c1ccccc1C(=O)OC(C)C,inactive
10,O=C(O)C(F)(F)C(F)(F)C(F)(F)C(F)(F)C(F)(F)C(F)(F)C(F)(F)C(F)(F)C(F)(F)C(F)(F)C(F)(F)C(F)(F)F,inactive
11,Nc1ccc(S(=O)(=O)Nc2nccs2)cc1,inactive
12,Cc1ccc(S(=O)(=O)NCl)cc1,inactive
13,CC(C)(C)c1ccc(OC2CCCCC2O)cc1 (stereo not given),inactive
14,CCC(=O)OCCc1ccccc1,inactive
15,[Co],inactive
16,Nc1ccc([N+](=O)[O-])cc1O,inactive
17,FC(F)(F)C(F)(F)C(F)(F)C(F)(F)CCI,inactive
18,CC/C=C\CCOC(=O)c1ccccc1,inactive
19,OCC(F)(F)C(F)(F)C(F)(F)C(F)F,inactive
20,C=C(C)C(=O)OCC(F)(F)C(F)(F)C(F)(F)C(F)(F)C(F)(F)C(F)(F)C(F)(F)F,inactive

row,Compound,outcome
1,FC(F)(F)C(F)(F)C(F)(F)C(F)(F)C(F)(F)C(F)(F)C(F)(F)C(F)(F)F,inactive
2,NC(=O)C(F)(F)C(F)(F)C(F)(F)C(F)(F)F,inactive
3,CC(C)(C)C(=O)CC(=O)C(F)(F)C(F)(F)C(F)(F)F,inactive
4,CCCCC(CC)COP(=O)(O)OCC(CC)CCCC (stereo not given),inactive
5,FC(F)(F)C(F)(F)C(F)(F)CI,inactive
6,Oc1ccc(Nc2ccccc2)cc1,inactive
7,OCC(F)(F)C(F)(F)C(F)(F)F,inactive
8,O=C(O)C(F)(F)C(F)(F)C(F)(F)C(F)(F)C(F)(F)C(F)(F)C(F)(F)C(F)(F)C(F)(F)C(F)(F)C(F)(F)C(F)(F)C(F)(F)F,inactive
9,C=CC(F)(F)C(F)(F)C(F)(F)C(F)(F)C(F)(F)C(F)(F)C(F)(F)C(F)(F)C=C,inactive
10,Cc1cc(C)cc(O)c1,inactive
11,FC(F)(F)C(F)(F)C(F)(F)C(F)(F)C(F)(F)C(F)(F)CC1CO1 (stereo not given),inactive
12,O=C(O)C(F)(OC(F)(F)C(F)(OC(F)(F)C(F)(OC(F)(F)C(F)(F)C(F)(F)F)C(F)(F)F)C(F)(F)F)C(F)(F)F (stereo not given),inactive
13,C=CC(=O)OCC(F)(F)C(F)(F)C(F)(F)C(F)(F)C(F)(F)C(F)(F)C(F)(F)F,inactive
14,O=C(O)C(F)(F)C(F)(F)C(F)(F)C(F)(F)C(F)(F)C(F)(F)C(F)(F)C(F)(F)C(F)(F)C(F)F,inactive
15,O=C(C=Cc1ccccc1)OCC=Cc1ccccc1,inactive
16,O=C(O)C(F)(F)C(F)(F)C(F)(F)C(F)(F)C(F)(F)C(F)(F)C(F)(F)C(F)(F)Cl,inactive
17,C1COCCN1,inactive
18,C=CC(F)(F)C(F)(F)C(F)(F)C(F)(F)C(F)(F)C(F)(F)C(F)(F)C(F)(F)F,inactive
19,O=C(O)C(F)(F)C(F)(F)C(F)(F)F,inactive
20,CCCCNc1ccccc1,inactive
